# Test results from PubChem BioAssay.
# Calls of active or inactive are those of the source.
# How the values were obtained:
# [1] = optical density shifts of acrAB sulA E. coli – strain DRC41, OD650, 48 h, E. coli filamentation inducer project, primary screen (AID 1152); settings: higher = more signal, called active from +8 up or from −8 down;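 further: E. coli MC1000 strain DRC41 lacking acrAB efflux pump and sulA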
# [2] = probe aLefty1 binding on compound microarray – biochemical, small-molecule microarray, 635/667 nm fluorescence, primary screen (AID 1153); settings: higher = more signal;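 further: score merges spot fluorescence with signal-to-noise ratio from the scanned slide images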
# [3] = plasmodial surface anion channel blockers, osmotic lysis – cell-based, P. falciparum Indochina, OD700, 1 h, primary screen (AID 1154); settings: P. falciparum Indochina infected RBC osmotic lysis, higher = more signal, called active from +8 up or from −8 down
# [4] = plasmodial surface anion channel blockers, osmotic lysis – cell-based, P. falciparum Indochina, OD700, 2 h, primary screen (AID 1155);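 further: lysis reports solute entry through the parasite surface anion channel PSAC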; settings: P. falciparum Indochina infected erythrocytes, higher = more signal, called active from +8 up or from −8 down
# [5] = changes in parasitized red cell lysis, either direction – P. falciparum Indochina, OD700, 3 h, PSAC antagonist project, primary screen (AID 1156); settings: P. falciparum-infected erythrocytes, osmotic lysis, higher = more signal, called active from +8 up or from −8 down
# [6] = plasmodial surface anion channel blockers, osmotic lysis – cell-based, P. falciparum Indochina, OD700, 18 h, primary screen (AID 1157); settings: P. falciparum Indochina infected erythrocytes, osmotic lysis OD700, 18 h; higher = more signal, called active from +8 up or from −8 down
# [7] = S6 kinase pathway phospho-S6 level changes – cell-based, A549, cytoblot, luminescence, serum-stimulated, primary screen (AID 1158); settings: 5 h, higher = more signal;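 further: serum-stimulated A549 lung adenocarcinoma cells; signal is phosphorylated S6 detected by cytoblot immunostaining with HRP secondary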
# [8] = target: NADPH oxidase 2 (Homo sapiens) (UniProt P04839); test: compounds shifting NOX2 Amplex Red fluorescence – cell-based, HEK293-NOX2, PMA-stimulated, NOX inhibitor project, primary screen (AID 1159); settings: 45 min, higher = more signal, called active from +8 up or from −8 down; further: test concentration not given here
# [9] = target: NADPH oxidase 4 (Homo sapiens) (UniProt Q9NPH5); test: compounds shifting NOX4 Amplex Red fluorescence – cell-based, HEK293-NOX4, tetracycline-induced, NOX inhibitor project, primary screen (AID 1160); settings: HEK293-NOX4, Amplex Red H2O2 fluorescence, 45 min; higher = more signal, called active from +8 up or from −8 down
# [10] = target: NADPH oxidase 5 (Homo sapiens) (UniProt Q96PH1); test: compounds shifting NOX5 Amplex Red fluorescence – cell-based, HEK293-NOX5, NOX inhibitor project, primary screen (AID 1161); settings: HEK293-NOX5, ionomycin, 45 min, higher = more signal
# [11] = compound effects on lung adenocarcinoma cell viability – A549, calcein-AM fluorescence, 48 h, basal, profiling panel (AID 1162); settings: higher = more signal; further: test concentration not given here
# [12] = compound effects on differentiated 3T3-L1 adipocyte viability – cell-based, 3T3-L1 adipocytes, calcein-AM fluorescence, 48 h, basal, profiling panel (AID 1163); settings: 3T3-L1 adipocytes viability, higher = more signal; further: test concentration not given here
# [13] = compound effects on hepatocellular carcinoma cell viability – HepG2, calcein-AM fluorescence, 48 h, basal, profiling panel (AID 1164); settings: higher = more signal; further: test concentration not given here
# [14] = compound effects on multiple myeloma cell viability – MM1S, calcein-AM fluorescence, 48 h, basal, profiling panel (AID 1165); settings: higher = more signal;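 further: viability of MM1S multiple myeloma cells under basal unstimulated conditions; test concentration not given here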
# [15] = calcein-AM signal in unstimulated myeloma cells – cell-based, calcein-AM fluorescence, 48 h, PK04 Diversity Set, profiling panel (AID 1166); settings: RPMI8226 myeloma viability, higher = more signal;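 further: cells grown under basal conditions without added stimulus; test concentration not given here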
# [16] = JC-1 mitochondrial signal, unstimulated HepG2 cells – cell-based, JC-1 fluorescence, 24 h, 100 nL compound, profiling panel (AID 1167); settings: HepG2 mitochondrial potential, higher = more signal; further: test concentration not given here
# [17] = JC-1 mitochondrial signal, unstimulated adipocytes – cell-based, JC-1 fluorescence, 3T3-L1 adipocytes, 24 h, 100 nL compound, profiling panel (AID 1168); settings: JC-1 mitochondrial fluorescence, higher = more signal, called active from +8 up or from −8 down; further: test concentration not given here
# [18] = JC-1 mitochondrial signal, unstimulated myeloma cells – cell-based, JC-1 fluorescence, RPMI8226, 24 h, 100 nL compound, profiling panel (AID 1169); settings: JC-1 mitochondrial potential fluorescence, higher = more signal; further: test concentration not given here
# [19] = JC-1 mitochondrial signal, unstimulated MM1S myeloma – cell-based, JC-1 fluorescence, 24 h, 100 nL compound, profiling panel (AID 1170); settings: MM1S mitochondrial potential, higher = more signal; further: test concentration not given here
# [20] = resazurin metabolic signal in A549 cells – cell-based, resazurin fluorescence, 24 h, PK04 Diversity Set, profiling panel (AID 1171); settings: A549 viability, higher = more signal, called active from +8 up or from −8 down; further: test concentration not given here
# Chain of NADPH oxidase 2 (Homo sapiens) (P04839 whole entry, looked up): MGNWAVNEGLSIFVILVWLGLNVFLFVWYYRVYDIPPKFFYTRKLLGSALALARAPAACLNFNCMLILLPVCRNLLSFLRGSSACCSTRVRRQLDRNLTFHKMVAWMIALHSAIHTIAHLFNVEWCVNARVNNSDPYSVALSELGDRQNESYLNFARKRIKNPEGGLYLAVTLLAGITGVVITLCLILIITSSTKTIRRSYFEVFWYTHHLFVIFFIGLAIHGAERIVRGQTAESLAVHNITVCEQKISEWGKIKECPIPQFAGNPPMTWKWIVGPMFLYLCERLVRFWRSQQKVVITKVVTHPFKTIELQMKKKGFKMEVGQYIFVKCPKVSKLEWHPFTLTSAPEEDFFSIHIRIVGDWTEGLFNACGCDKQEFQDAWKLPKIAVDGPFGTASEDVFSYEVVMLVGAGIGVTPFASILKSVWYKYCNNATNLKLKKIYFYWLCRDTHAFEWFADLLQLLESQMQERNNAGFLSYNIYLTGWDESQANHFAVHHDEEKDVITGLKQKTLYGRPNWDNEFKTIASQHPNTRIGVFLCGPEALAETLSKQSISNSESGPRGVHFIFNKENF
# Chain of NADPH oxidase 4 (Homo sapiens) (Q9NPH5 whole entry, looked up): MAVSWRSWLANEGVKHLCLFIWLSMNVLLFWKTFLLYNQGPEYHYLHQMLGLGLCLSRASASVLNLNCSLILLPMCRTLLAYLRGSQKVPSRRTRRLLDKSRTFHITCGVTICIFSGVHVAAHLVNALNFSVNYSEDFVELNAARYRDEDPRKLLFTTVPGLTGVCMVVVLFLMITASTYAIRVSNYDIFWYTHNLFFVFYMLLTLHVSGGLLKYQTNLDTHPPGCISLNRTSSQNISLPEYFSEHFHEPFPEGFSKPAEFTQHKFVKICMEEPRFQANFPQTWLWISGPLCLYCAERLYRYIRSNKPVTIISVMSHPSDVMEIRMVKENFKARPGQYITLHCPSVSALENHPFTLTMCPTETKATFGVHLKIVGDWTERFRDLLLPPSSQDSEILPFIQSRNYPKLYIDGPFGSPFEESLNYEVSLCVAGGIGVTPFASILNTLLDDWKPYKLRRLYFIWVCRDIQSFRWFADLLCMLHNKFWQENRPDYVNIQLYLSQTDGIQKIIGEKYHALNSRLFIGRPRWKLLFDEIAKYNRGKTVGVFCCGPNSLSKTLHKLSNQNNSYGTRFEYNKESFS
# Chain of NADPH oxidase 5 (Homo sapiens) (Q96PH1 whole entry, looked up): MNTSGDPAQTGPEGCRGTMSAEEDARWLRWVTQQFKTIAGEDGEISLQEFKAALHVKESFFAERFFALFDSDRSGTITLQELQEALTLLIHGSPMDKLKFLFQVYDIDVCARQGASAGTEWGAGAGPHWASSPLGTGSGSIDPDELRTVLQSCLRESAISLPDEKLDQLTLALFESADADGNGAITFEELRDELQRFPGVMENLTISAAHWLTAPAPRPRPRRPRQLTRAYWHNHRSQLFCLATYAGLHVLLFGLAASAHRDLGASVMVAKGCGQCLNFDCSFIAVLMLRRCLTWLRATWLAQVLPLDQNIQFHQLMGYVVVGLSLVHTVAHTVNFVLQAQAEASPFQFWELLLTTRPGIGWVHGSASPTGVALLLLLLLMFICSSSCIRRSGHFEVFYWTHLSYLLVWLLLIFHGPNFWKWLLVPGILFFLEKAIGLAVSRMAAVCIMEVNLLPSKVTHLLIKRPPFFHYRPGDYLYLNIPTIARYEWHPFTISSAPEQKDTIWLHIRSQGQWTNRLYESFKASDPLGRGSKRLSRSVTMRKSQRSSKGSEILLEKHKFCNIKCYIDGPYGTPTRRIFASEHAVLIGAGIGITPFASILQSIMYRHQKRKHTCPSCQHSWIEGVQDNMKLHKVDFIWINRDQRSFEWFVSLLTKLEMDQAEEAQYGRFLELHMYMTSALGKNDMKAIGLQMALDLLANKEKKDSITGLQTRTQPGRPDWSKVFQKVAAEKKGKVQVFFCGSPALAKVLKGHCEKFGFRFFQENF
Structure (SMILES),z-score [1],composite z-score [2],z-score [3],z-score [4],z-score [5],z-score [6],z-score [7],z-score [8],z-score [9],z-score [10],z-score [11],z-score [12],z-score [13],z-score [14],z-score [15],z-score [16],z-score [17],z-score [18],z-score [19],z-score [20]
C=CC[C@]1(C(=O)NCc2ccccc2)N=C(c2ccc(OCCCO)cc2)O[C@H]1c1ccccc1CN=[N+]=[N-],-1.21 (inactive),0.0556,19.7 (active),2.93 (inactive),3.16 (inactive),0.986 (inactive),-0.387,-0.302 (inactive),0.617 (inactive),-0.656,-0.774,0.0129,0.22,-1.28,-1.81,0.24,-0.889 (inactive),-0.787,0.407,0.668 (inactive)
CC1CC/C=C\[C@H]2OC34C=CCN(c5ccc6ccccc6c5)C(=O)[C@H]3N(CCO)C(=O)[C@@H]4C2C(=O)O1 (stereo not given in full),-0.0648 (inactive),0.552,3.56 (inactive),0.531 (inactive),0.15 (inactive),0.357 (inactive),0.21,1.43 (inactive),1.04 (inactive),2.4,-0.099,0.428,-0.303,1.01,-0.36,-0.438,-0.55 (inactive),-0.0138,1.19,-0.573 (inactive)
C=C(C(=O)CC[C@H](OC(C)=O)c1ccccc1OCCO)C(C)C,0.0974 (inactive),-0.147,2.27 (inactive),2.54 (inactive),-4.78 (inactive),-0.431 (inactive),0.66,-5.71 (inactive),-2.22 (inactive),-3.36,-2.33,-0.375,-3.04,-0.899,-1.94,-0.892,1.99 (inactive),-0.621,-1.19,-2.7 (inactive)
CCOC(=O)[C@H]1C/C=C/C[C@H](C(=O)OCC)C(=O)O[C@H]2[C@@H](OC)O[C@H](CO)[C@@H](OC(=O)c3ccc(Br)cc3)[C@@H]2OC1=O,-0.365 (inactive),-0.0349,2.35 (inactive),1.54 (inactive),-0.128 (inactive),0.877 (inactive),0.0379,-1.81 (inactive),-0.145 (inactive),-1.24,0.645,-0.009,0.404,-3.12,-3.75,-0.971,-0.339 (inactive),-0.935,-1.3,-1.92 (inactive)
COCCCNC(=O)[C@@H]1c2ccccc2C(=O)N(Cc2ccccc2)[C@H]1c1ccc(CO)cc1,-0.134 (inactive),0.603,0.481 (inactive),-0.307 (inactive),0.239 (inactive),0.129 (inactive),-0.0034,-0.694 (inactive),0.572 (inactive),-2.19,0.273,0.803,0.601,0.239,0.437,1.1,-0.0918 (inactive),0.163,0.282,0.45 (inactive)
